40 compounds from PubChem BioAssay (NCATS) can be followed below.

Inconclusive results are not listed. Activity calls are given as the source filed them. Calls follow the shape of the dose curve; as a rule, active = well fitted inhibition curve with a large enough effect; inconclusive = small, poorly fitted or top-dose-only effect; inactive = no such curve, though single readings can be large or run the other way.

The assay can be described thus: NS1 protein of Zika virus - qHTS assay to identify small molecule inhibitors in human HEK 293 cells (AID 1347053).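 Also: plate controls were infected untreated cells for no effect and uninfected cells for full effect; nearly all actives have a fitted effect of over 55% in size.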 Particulars: HEK293 ZIKV MR766 infection, NS1 TR-FRET, 24 h; series mostly up to 46.1 µM; activity change, negative = inhibition: at the top concentration. The text has this:
National Center for Advancing Translational Sciences [NCATS]
Johns Hopkins University School of Medicine
The non-structural 1 (NS1) protein of zika virus is known to associate with the viral replication complex. This cell-based TR-FRET ZIKV NS-1 assay measures the increased NS-1 protein in human HEK 293 cells after a 24-hour Zika virus infection by a TR-FRET assay readout. A decrease in the Time-resolved fluorescence energy transfer (TR-FRET) signal in this assay by small molecule treatment indicates an inhibitory effect of the small molecule on the expression of Zika virus NS1 correlating with Zika virus replication.
HEK 293 cells were cultured in EMEM (ATCC, Cat. # 30-2003) medium with 10% fetal bovine serum (GE healthcare Life Sciences, Cat. # SH30071.03), and 1% Pen/Strep (Gibco, Cat. # 15140-122). Cells were seeded in the assay plate and incubated at 37 C with 5% CO2 for 20 hours. Compounds were added to cells and incubated for one hour before addition of ZIKV MR766 strain solution to cells (MOI = 0.5). After an incubation at 37 C for 24 hours, the reagent mixture of TR-FRET ZIKV NS1 assay using two anti-ZIKV NS1 antibodies was added to assay plates. The TR-FRET signals in assay plates were measured using an Envision plate reader (PerkinElmer). Data were normalized by using the cell-containing wells without ZIKV as a negative control (0% NS-1) and wells containing ZIKV infected cells as a positive control (100% NS-1 level).
(qHTS replaces the single test concentration by a dilution series.)
Turning to `Cn1c(=O)c2[nH]c(-c3ccccc3)nc2n(C)c1=O`, the “activity change, negative = inhibition” value was -4.44% (inactive).

On to `COc1ccccc1CN[C@@H]1CCCN[C@@H]1c1ccccc1`, for which the “activity change, negative = inhibition” value is 5.62% (inactive).

Take `CNc1ncnc2c1ncn2[C@@H]1O[C@H](CO)[C@@H](O)[C@H]1O`: the “activity change, negative = inhibition” value is -1.58% (inactive).

Consider `Cc1cn([C@H]2CC(N=[N+]=[N-])[C@@H](CO)O2)c(=O)[nH]c1=O` (stereo not given in full), for which the “activity change, negative = inhibition” value was -5.55% (inactive).

As to `Nc1ccc(O)c([N+](=O)[O-])c1`, the “activity change, negative = inhibition” value was -5.29% [at 92.8 µM] (inactive).

As to `O=C(c1ccc(OCCCc2cnc[nH]2)cc1)C1CC1`, the “activity change, negative = inhibition” value is -3.09% (inactive).

Regarding `CCCSc1ccc2nc(NC(=O)OC)[nH]c2c1`, the “activity change, negative = inhibition” value is 37.1% (inactive).

For the compound `O=C(O)CNC(=O)C(CS)Cc1ccccc1` (stereo not given), the “activity change, negative = inhibition” value was 0.932% (inactive).

Turning to `NCCCCC(=O)O`, the “activity change, negative = inhibition” value was 0.0666% (inactive).

For `COc1ccc(/C=C/c2nc(NCCCN(C)C)c3ccccc3n2)cc1`, the “activity change, negative = inhibition” value is 25% (inactive).

Regarding `CN(C)c1ccc(N=NS(=O)(=O)O)cc1`, the “activity change, negative = inhibition” value is 13.1% [at 92.8 µM] (inactive).

For the compound `Nc1ccc([N+](=O)[O-])cc1O`, the “activity change, negative = inhibition” value was 1.45% [at 92.8 µM] (inactive).

For the compound `Cc1cc(NC(=O)Nc2ccc3c(ccn3C)c2)sn1`, the “activity change, negative = inhibition” value is -0.0005% (inactive).

`O=C(Nc1ccccc1)c1cc([N+](=O)[O-])ccc1Cl`: the “activity change, negative = inhibition” value was -18.3% (inactive).

`C=CCCCCCCCCC(=O)O`: the “activity change, negative = inhibition” value is 8.2% (inactive).

Consider `CNCC[C@H](Oc1ccc(C(F)(F)F)cc1)c1ccccc1`, for which the “activity change, negative = inhibition” value was 29.2% (inactive).

In the case of `NCCCCCCCCCCN`, the “activity change, negative = inhibition” value is 13.7% (inactive).

For `OC[C@H]1O[C@@H](n2cnc3c(NC4CCCCC4)ncnc32)[C@H](O)[C@@H]1O`, the “activity change, negative = inhibition” value was -2.91% (inactive).

Consider `Fc1ccc(C(OCCCc2cnc[nH]2)c2ccc(F)cc2)cc1`, for which the “activity change, negative = inhibition” value was 4.82% (inactive).

As to `O=C(O)CC1CCCc2ccccc2C1O` (stereo not given), the “activity change, negative = inhibition” value is -14.5% (inactive).

In the case of `CCN(CC)c1ncnc2c1ncn2[C@@H]1O[C@H](COP(=O)(O)OP(=O)(O)C(Br)(Br)P(=O)(O)O)[C@@H](O)[C@H]1O`, the “activity change, negative = inhibition” value was -0.318% (inactive).

For the compound `COc1cc(C(O)CO)ccc1OS(=O)(=O)O` (stereo not given), the “activity change, negative = inhibition” value was -8.81% (inactive).

Take `O=C(/C=C/c1ccccc1)NCCO`: the “activity change, negative = inhibition” value is -6.06% (inactive).

As for `O=Cc1ccc(O)c(O)c1O`, the “activity change, negative = inhibition” value was 4.88% (inactive).

Turning to `Clc1ccc(N2CCN(Cc3c[nH]c4ncccc34)CC2)cc1`, the “activity change, negative = inhibition” value is 10.3% (inactive).

In the case of `CCNc1nc2c(ncn2[C@H]2C[C@H](O)[C@@H](CO)O2)c(=O)[nH]1`, the “activity change, negative = inhibition” value was 2.53% (inactive).

As for `Nc1ccn([C@@H]2O[C@H](CO)[C@@H](O)[C@@H]2O)c(=O)n1`, the “activity change, negative = inhibition” value was 25.1% (inactive).

For `O=C(O)CCCC[C@@H]1CCSS1`, the “activity change, negative = inhibition” value was -10.2% (inactive).

`Cc1cc(NC2CCCCC2)nc(-n2nc(C)cc2C)n1`: the “activity change, negative = inhibition” value is 0.677% (inactive).

Consider `CCC1C(=O)OCC1Cc1cncn1C` (stereo not given), for which the Potency entry was “inactive”.

Regarding `O=C(O)c1cc(O)c(O)c(O)c1`, the “activity change, negative = inhibition” value was -1.98% (inactive).

For the compound `CCCCCCOc1ccccc1C(N)=O`, the “activity change, negative = inhibition” value is -16.1% (inactive).

Consider `Cc1c(N)c(=O)n(-c2ccccc2)n1C`, for which the “activity change, negative = inhibition” value was -15.3% (inactive).

Turning to `COc1cc(SC)ccc1C(=O)N1CCC(Cc2ccccc2)CC1`, the “activity change, negative = inhibition” value is 16.6% (inactive).

In the case of `COc1ccc(-c2cc(=S)ss2)cc1`, the “activity change, negative = inhibition” value is 7.96% (inactive).

With `CC(=O)N[C@H](C(=O)O)C(C)(C)SN=O`, the “activity change, negative = inhibition” value is 28.2% (inactive).

As to `Nc1nc(OCC2CCCCC2)c2[nH]cnc2n1`, the “activity change, negative = inhibition” value is 0.844% (inactive).

For `CCCCCCCCCCCCCCCCCC(=O)OC(CC(=O)O)C[N+](C)(C)C` (stereo not given), the “activity change, negative = inhibition” value was 6.06% (inactive).

In the case of `CN(CCCOc1ccc(Cc2ccccc2)cc1)CCC(=O)O`, the “activity change, negative = inhibition” value was -2.42% (inactive).

`CCC(CO)Nc1nc(NCc2ccccc2)c2ncn(C(C)C)c2n1` (stereo not given): the “activity change, negative = inhibition” value is 12.2% (inactive).
